The list is not random: actives were taken first. Their share in the collection is about 13%.
Pf growth 96h: inhibits malaria parasite growth, 96 h. P. falciparum luciferase reporter growth, 96 h. Potency, µM (top dose mostly 28.7 µM), without a hit: at the highest dose activity change, negative = inhibition, usual class: inhibitors. 320,000 compounds, 6.9% hits; further: potency means the concentration at half of the fitted maximal effect
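Two parasite generations (96 h, 37 C, 5% CO2) of compound exposure in infected erythrocytes (0.05% parasitemia, 2% hematocrit). Luciferase-reporter P. falciparum; decreased luminescence indicates inhibited growth, aimed at apicoplast-acting delayed death.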
HCMV inh: human cytomegalovirus inhibition; HFF cells, HCMV-luciferase reporter, 72 h; active compounds read low; 410,000 compounds, 4.5% hits; activity change, negative = inhibition, % at 57.5 µM; in the data active means activity change below about -60%; inconclusive means no clear call, values can overlap the other calls; inactive means above about -39%
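Steps: HFFs plated, 16 h 37C; compounds added; HCMV-luciferase added to MOI 1 PFU/cell; 72 h 37C; OneGlo reagent, 5 min room temperature; luminescence read, normalized to controls.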
HCV inh: blocks hepatitis C virus; Huh7.5.1 HCVcc-Cre infection, luciferase reporter, 44 h; Potency, µM (doses to about 41.8 µM), for inactives: at the highest dose activity change, negative = inhibition, usual class: inhibitors; 340,000 compounds, 3.4% hits; AID 651820; further: potency means the concentration at half of the fitted maximal effect
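Cells seeded at 1,000/well and cultured 4 h, then compounds added followed by HCVcc-Cre virus (~0.5 moi). After 44 h further culture, luciferase substrate was added, plates held 15 min at room temperature, and luminescence read for 15 sec.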
Pf growth 48h: inhibits P. falciparum growth in the first generation, 48 h; 310,000 compounds, 5.9% hits; Potency, µM (highest dose often 28.7 µM), inactives show at the top dose activity change, negative = inhibition, actives largely listed as inhibitors; AID 504832; P. falciparum luciferase growth in erythrocytes, 48 h; further: potency means the concentration at half of the fitted maximal effect
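Luciferase-expressing P. falciparum in infected erythrocytes (2% hematocrit, 0.1% parasitemia final) in RPMI 1640/0.5% Albumax were exposed to compound for 48 hours at 37 C, 5% CO2; growth read as luminescence.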
* = called active by the depositor; ? = inconclusive; . = not tested or not shown; [ ] = remark or other dose. Unless noted, the call rests on the fitted dose curve; in most records, active means well fitted inhibition curve with a large enough effect; inconclusive means small, poorly fitted or top-dose-only effect, or another doubt; inactive means no such curve, though single readings can be large or run the other way. On the % scale 0 is the no-effect control and ±100 the full control effect.

SMILES	Pf growth 96h	HCMV inh	HCV inh	Pf growth 48h
O=C(C1CCN(S(=O)(=O)Cc2ccccc2)CC1)N1CCN(c2ccccc2)CC1	.	8	.	.
Cn1cccc1Cc1nnc(SCC(=O)Nc2cccc(F)c2)n1CCc1ccccc1	-8%	-11	?	?
CCN(Cc1ccccc1)C(=O)Cn1c(=O)n(-c2cccc(C)c2)c(=O)c2c1c1cc(OC)ccc1n2C	.	-2	.	.
Cc1csc2nc(CSc3ccc(Cl)cc3)cn12	3.7µM*	.	8%	120%
Cn1c(C(=O)N2CCC(C(=O)NCCc3ccccc3)CC2)cc2sccc21	.	-10	.	.
COc1ccc(OC)c(CCNC(=O)CN2C(=O)COc3ccc(S(=O)(=O)N4CCCCCC4)cc32)c1	.	-23	.	.
CCCSc1ncc(Cl)c(C(=O)Nc2sc3c(c2C(=O)OC)CCCC3)n1	.	15	.	.
CCc1ccccc1NC(=O)CCNS(=O)(=O)c1ccc2c(c1)CCN2C(=O)C1CC1	.	-5	.	.
C=CCn1c(SCc2n[nH]c(=S)n2-c2ccccc2)nnc1-c1ccccc1	6.6µM*	8	-2%	-13%
CN(Cc1ccccc1)C(=O)COC(=O)C1CCN(S(=O)(=O)c2ccc(Cl)c(C(F)(F)F)c2)CC1	?	-66*	-2%[8.37 µM]	-17%
COc1c(Cl)cc(C(=O)O)cc1Cl	.	30	-3%	.
OC(COc1ccc2cc(Br)ccc2c1)CN1CCCC1 (stereo unspecified)	31%	-6	4.5µM*	?
Cc1ccc(-c2n[nH]c(=S)c3ccccc23)cc1S(=O)(=O)NCC1CCCO1 (stereo unspecified)	4%	-63*	?	-5%
CCCCCCn1c(N(CC)CC)nc2c1c(=O)[nH]c(=O)n2C	1.9µM*	-1	-8%	-30%
COCC(C)NCc1cccc(OC)c1OC (stereo unspecified)	49%	23	7%	55%
Cc1nn(C)c(C)c1CCC(=O)NC1CC(C)(C)Cc2c1cnn2-c1ccccc1 (stereo unspecified)	?	-69*	-4%	13%
COc1cc(OC)c(NC(=O)CCn2cccn2)cc1Cl	.	-13	.	.
C=CCC[C@@H](Cc1ccc(F)cc1)C(=O)OC[C@H](Cc1c[nH]c2ccccc12)NC(=O)[C@@H](CC=C)CC(=O)N[C@H](CO)Cc1ccccc1	.	4	3%	.
O=C(CC(c1cccs1)N1Cc2ccccc2C1=O)Nc1cccc(F)c1 (stereo unspecified)	.	-6	.	.
CCOc1cc(C#N)c(NC(=O)c2cccc(S(=O)(=O)N3CCOCC3)c2)cc1OCC	.	-6	.	.
O=C(NC(CSCc1ccccc1)C(=O)N/N=C/c1ccc(O)cc1O)c1ccc([N+](=O)[O-])cc1 (stereo unspecified)	.	-7	10µM*	?
O=S(=O)(N1CCCCC1)N1CCN(CC(O)COc2ccc3cc(Br)ccc3c2)CC1 (stereo unspecified)	-88%	?	?	.
CCC(=O)N1CCN(c2nnc(-c3ccccc3)c3ccccc23)CC1	-24%	?	-4%	-15%
Cc1ccc(OCCCC(=O)Nc2ccc(Cl)c(S(=O)(=O)N3CCOCC3)c2)cc1	10µM*	-22	7.1µM*	?
Cc1ccc(NC(=O)Cc2ccc(Cl)cc2)cc1S(=O)(=O)N1CCCCCC1	?	-26	10µM*	13µM*
SMILES	Pf growth 96h	HCMV inh	HCV inh	Pf growth 48h
CC(C)(C)CC(C)(C)NC(=O)C(=O)c1cccnc1	.	12	.	.
CCN(CC)C(=O)CC(c1ccc(N(C)C)cc1)c1c(OC)cc(OC)c2ccc(=O)oc12 (stereo unspecified)	10µM*	-15	-39%	8.3µM*
Cc1ccc(-n2nnnc2SCC(=O)Nc2ccc(N3CCN(C)CC3)cc2)c(C)c1	-3%	-99*	-16%	?
CC(C)C(=O)N1CCN(c2nc(-c3ccccc3)c3c(c2C#N)CCCC3)CC1	8.3µM*	?	6.3µM*	.
CCNc1nc2c(c(=O)n(C)c(=O)n2C)n1Cc1ccc(Cl)cc1	?	-66*	3.5µM*	-7%
C=Cc1ccc(CN2C(=O)c3ccccc3Sc3ccc(C(=O)OCc4ccco4)cc32)cc1	.	20	.	.
COc1ccc(Cl)cc1NC(=O)CCS(=O)(=O)c1cccc2nonc12	.	-86*	.	.
C#CCn1cc(/C=N/Nc2nc3ccccc3[nH]2)c2ccccc21	7%	-69*	?	?
